Shown are actives, neighbours in structure and some others; about 10% of the full set was active somewhere.
HCT116 bCat-KO: beta-catenin-lacking colon tumor cell growth suppression | HCT116 beta-catenin knockout viability, CellTiter-Glo, 60 h; active compounds read low | viability, % at 10 µM | hit rate 1.5% among 140,000;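 active = viability at or under a set limit, the compound median less 4 SD, cut at about 6% in these data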;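 also: 0% = Hyamine 1622 control at 20 µM and 100% = untreated cell control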
p97 inhibitor: inhibitors of human p97 ATPase; P55072; recombinant p97 ATPase, Kinase-Glo ATP luminescence, 3 h; inhibition, % at 8 µM; hit rate 0.42% among 220,000; AID 1481; in the data active = inhibition above about 15%;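 also: 0% = DMSO vehicle and 100% = wells lacking enzyme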
ROMK primary: modulates human ROMK potassium channel activity. P48048. Tet-inducible ROMK, thallium flux fluorescence; actives lie on both sides. B-score at 10 µM. hit rate 2% among 130,000. AID 1918;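 active = signal ratio slope over the read window, or its plate-corrected B-score, at least 3 SD from the plate mean, either direction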;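 also: B-score of the F/F0 ratio slope over 7 to 12 s after thallium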
Target sequence (P48048 whole entry, looked up): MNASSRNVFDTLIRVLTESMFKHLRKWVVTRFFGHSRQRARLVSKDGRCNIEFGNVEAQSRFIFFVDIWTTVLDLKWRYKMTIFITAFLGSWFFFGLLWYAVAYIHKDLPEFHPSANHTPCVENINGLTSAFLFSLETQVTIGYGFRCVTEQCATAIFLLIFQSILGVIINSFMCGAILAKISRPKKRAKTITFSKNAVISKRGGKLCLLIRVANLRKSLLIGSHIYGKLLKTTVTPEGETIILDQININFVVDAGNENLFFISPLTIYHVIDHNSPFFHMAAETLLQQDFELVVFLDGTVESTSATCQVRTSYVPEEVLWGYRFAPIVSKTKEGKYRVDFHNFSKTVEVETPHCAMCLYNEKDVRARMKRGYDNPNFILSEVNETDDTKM
INS promoter inh: TRM-6 insulin promoter activity inhibition. TRM-6 cells (human fetal islet line), insulin promoter-eGFP reporter, imaging; reporter expression induced with tamoxifen. inhibition, % at 2 µM. hit rate 0.9% among 130,000. AID 1273;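 active = inhibition above the mean plus 3 SD, with well images judged a real hit on visual review, cut at about 60% in these data, passing the limit was not always enough; inconclusive = inhibition over the cutoff but images rejected on review; inactive = inhibition not above the cutoff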
Lmaj promast: Leishmania major promastigote growth inhibition. Leishmania major promastigotes, resazurin fluorescence viability. inhibition, % at 10 µM. hit rate 9% among 200,000. AID 1063; in the data active = inhibition above about 50%;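 also: promastigotes grown with compound for 44 hours at 28 °C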
HCT116 PTEN-null: growth suppressors of cells with PTEN tumor suppressor deletion. HCT116 PTEN-null viability, CellTiter-Glo, 60 h; active compounds read low. viability, % at 10 µM. hit rate 1.2% among 140,000;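 active = viability at or below a set limit, 4 SD under the median of all tested compounds, cut at about 3.7% in these data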;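 also: PTEN knockout HCT116 line with beta catenin targeted HCT116 as companion control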
p97 inh conf: human p97 ATPase inhibition, confirmation. inhibition, % at 8 µM. hit rate 44% among 760. shares compounds with p97 inhibitor. recombinant p97 ATPase, Kinase-Glo ATP luminescence. AID 1517;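 active = percent inhibition of p97 ATPase above a set limit, the primary screen's mean plus 3 SD, cut at about 15% in these data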;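 also: 0% = DMSO wells and 100% = wells lacking p97 protein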
ROMK retest: human ROMK channel modulation, retest confirmation; shares compounds with ROMK primary; ROMK thallium flux, fluorescence ratio; active compounds read low; normalized thallium flux (F/F0 slope) at 10 µM; hit rate 54% among 3,000;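 active = Flux at 10 µM at least 3 SD below or above vehicle control mean in one or both replicates; inconclusive = no clear call, values can overlap the other calls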
* hit, by the source's call; ? = inconclusive; nt = no result given.

SMILES	HCT116 bCat-KO	p97 inhibitor	ROMK primary	INS promoter inh	Lmaj promast	HCT116 PTEN-null	ROMK retest	others
COCCNC(=O)Cn1cc(C(=S)N2CCOCC2)c2ccccc21	nt	8	1.1	nt	-4	nt	nt
Cc1ccc(-c2nc3c(c(=O)[nH]c(=O)n3Cc3ccccc3)n2C)s1	nt	-2	0.18	nt	nt	nt	nt
CC(=O)Nc1cccc(-c2cn3ccc(C)cc3n2)c1	nt	17*	-0.16	33	2	nt	nt	p97 inh conf=21*
O=C(CS(=O)(=O)Cc1ccccc1)N1CCN(c2cccc(C(F)(F)F)c2)CC1	84	3	-3.2*	-275	-1	86	?
Cc1cccc(C)c1OC(=O)CCN1C(=O)C2C3C=CC(C4CC34)C2C1=O (centres undefined)	nt	-4	-0.86	nt	10	nt	nt
C/C(N)=C(/C#N)C(=O)CSc1nc2ccccc2c(=O)n1-c1ccc(C)c(Cl)c1	40	4	0.24	20	-4	45	nt
O=[N+]([O-])c1ccc(CN2CCOCCOCCN(Cc3ccc([N+](=O)[O-])cc3)CCOCC2)cc1	56	0	-9.9*	-100	80*	60	0.012*
C(#CCN1CCOCC1)COCCOC(c1ccccc1)c1ccccc1	78	-1	1*	-27	-3	91	0.076
CN(C)c1ccc2c3c(ccc(N(C)C)c13)C(=O)OC2	nt	9	nt	nt	nt	nt	0.079
CCN1CCN(C(=O)C(C)Nc2ccc(OC)cc2OC)CC1 (centres undefined)	nt	1	-0.23	nt	10	nt	nt
NC(=S)N/N=C/c1coc2ccc(O)cc2c1=O	nt	15*	nt	nt	nt	nt	nt	p97 inh conf=11
O=C(Nc1ccc(Oc2ccc(C(=O)O)c(C(=O)O)c2)cc1)c1cccs1	nt	5	0.26	nt	-4	nt	nt
COC(=O)c1ccccc1-c1ccc(C(c2c(C)[nH][nH]c2=O)c2c(C)[nH][nH]c2=O)o1	nt	20*	-3.8*	nt	100*	nt	?	p97 inh conf=6
O=C1CC(SC2=NCCS2)C(=O)N1c1cccc(Cl)c1Cl (centres undefined)	nt	4	-0.029	-20	-5	nt	nt
O=c1cc2c(=O)oc3cc(O)c(O)oc3c2c(O)c1O	nt	26*	nt	nt	nt	nt	nt	p97 inh conf=23*
CC(=O)COc1ncn(-c2ccccc2)n1	99	-3	-0.11	-11	-3	98	nt
N#Cc1c(NC(=O)c2ccc(Br)o2)n(-c2ccccc2)c2nc3ccccc3nc12	nt	47*	-0.57	nt	nt	nt	nt	p97 inh conf=41*
Cc1ccc(C(=O)Nc2ccc3c(c2)CCC3)o1	91	-6	-0.73	16	-1	74	nt
O=C(COC(=O)CCC(NC(=O)OCc1ccccc1)C(=O)OCC(=O)Nc1ccccc1)Nc1ccccc1 (centres undefined)	102	-1	nt	nt	-4	102	nt
Oc1ccc(Cl)cc1/C=C/c1ccc2cccc(O)c2n1	nt	31*	0.013	25	89*	nt	nt	p97 inh conf=22*
O=C(OCc1cncs1)c1ccccc1Cl	nt	2	-0.55	nt	-7	nt	nt
Cc1ccc(S(=O)(=O)C2(C(=O)N3CCCCCC3)CC2)cc1	91	-7	nt	-130	-3	101	nt
Cc1ccc2c(C(=O)CN3CCSCC3)c(C)[nH]c2c1	99	-1	nt	28	4	105	nt
O=C(C1CCCN(S(=O)(=O)c2ccc(Cl)cc2)C1)N(Cc1cccs1)C1CC1 (centres undefined)	72	-2	-4*	-44	4	74	0.058*
Oc1c(Br)cc(Br)cc1C=NCc1ccc(F)cc1	nt	7	3.3*	nt	-12	nt	0.12*
SMILES	HCT116 bCat-KO	p97 inhibitor	ROMK primary	INS promoter inh	Lmaj promast	HCT116 PTEN-null	ROMK retest	others
CCC1CCCCN1C(=O)CSc1nc2ccsc2c(=O)n1Cc1ccccc1 (centres undefined)	75	-4	-3.1*	-13	58*	70	0.059*
CCN(CC)Cc1c(O)ccc2c([N+](=O)[O-])c(C)n(-c3ccc(OC)cc3)c12	79	0	-4.8*	78*	69*	83	?
CC1=CC(C)(C)N(C(=O)CNC2CCCC2)c2cc(C)ccc21	nt	0	-4*	-27	37	nt	0.05*
N=C1/C(=C/c2coc3ccccc3c2=O)C(=O)N=C2SC(c3ccco3)=NN12	nt	16*	nt	nt	nt	nt	nt	p97 inh conf=19*
CCOc1cc([N+](=O)[O-])c2nc(N)sc2c1	nt	2	nt	nt	nt	nt	nt
COC(=O)c1cc(COC(=O)c2cccnc2SC)oc1C	100	-5	nt	nt	-8	97	nt
CN(C)S(=O)(=O)c1ccc2c(c1)nc(CCC(=O)O)n2C	nt	16*	-0.34	0	-3	nt	nt	p97 inh conf=7
COc1ccccc1-c1nc2ccccc2nc1-c1ccccc1OC	84	-5	-0.68	nt	28	77	nt
CC(=O)c1ccc(Sc2nnc(C)s2)c([N+](=O)[O-])c1	nt	6	0.78	nt	22	nt	nt
COc1cc(NC(C)=O)c2ncccc2c1[N+](=O)[O-]	97	5	-4.7*	50	-6	100	0.046*
COc1ccc(N/N=C(/C#N)S(=O)(=O)C(C)(C)C)cc1	nt	5	-1.9	nt	-7	nt	nt
Clc1ccccc1OCCn1ccnc1	98	-1	nt	41	0	97	nt
COc1ccc(CCNC(=O)CCCCCn2c(SCC(N)=O)nc3cc4c(cc3c2=O)OCO4)cc1OC	nt	1	-0.51	-21	3	nt	nt
O=C(CNc1cccc2ccccc12)N/N=C/c1ccc[nH]1	nt	3	-0.045	nt	nt	nt	nt
COc1ccc(-n2c(SCc3nnc(-c4ccccc4)o3)nnc2-c2ccccc2)cc1	86	0	nt	-42	0	91	0.064*
CCCCCCN1C=CC=C/C1=C\C=C(C#N)C#N	nt	2	-4.4*	nt	nt	nt	0.043*
O=C(O)CCCN1C(=O)/C(=C\c2ccc(-c3nc4ccccc4s3)o2)SC1=S	nt	15*	-0.009	nt	nt	nt	nt	p97 inh conf=3
COc1ccccc1NS(=O)(=O)c1cc(NC(=O)Nc2cccc(C)c2)ccc1N1CCCCC1	68	2	1.5	19	43	57	nt
Cc1cc(/C=N/NC(N)=O)c(C)n1-c1ccc(F)cc1	nt	3	2.9*	nt	-3	nt	?
COc1cc(C(=O)Nc2ccc3oc(-c4cccnc4)nc3c2)cc(OC)c1OC	nt	3	-0.76	0	2	nt	0.079
COC(=O)CNC(=O)c1ccc(F)cc1	nt	9	1.5	nt	nt	nt	nt
CCN(CC)S(=O)(=O)c1ccc(NC(=O)c2ccc(Sc3nncn3C)c([N+](=O)[O-])c2)cc1	82	2	nt	nt	-4	80	nt

High-throughput results deposited in PubChem BioAssay by several laboratories.
